Test [1] deals with ATP-dependent 6-phosphofructokinase (Trypanosoma brucei brucei) (UniProt O15648). Kind of test: qHTS Validation Assay to Find Inhibitors of T. brucei phosphofructokinase (AID 485368). Further: potency means the concentration at half of the fitted maximal effect. The method, boiled down:
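Steps: substrate mix (0.5 mM F6P, 0.1 mM ATP, MgCl2, TEA pH 8.0); compound; 1.25 nM T. brucei PFK; 45 min RT; ATP depletion 10 min; ADP-to-ATP detection 10 min; luminescence read; curve fitting and classification.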

For test [2], the target named is Thioredoxin reductase 1, cytoplasmic (Rattus norvegicus) (UniProt O89049). As to the kind of experiment: qHTS Assay for Substrates of Mammalian Selenoprotein Thioredoxin Reductase 1 (TrxR1) (AID 488772).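 Further: NADPH fluorescence in the first read after selenite addition and not the 8 min delta; series mostly up to about 57 µM; 0% is about no effect; a drop in NADPH fluorescence below the no-compound background marks a TrxR1 substrate.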 A digest of the protocol:
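Quantitative HTS in Tris-HCl buffer at pH 7.5 with EDTA and Tween-20, using rat TrxR1, 400 uM NADPH and 400 uM selenite (final). A fall in initial NADPH fluorescence relative to background marked substrate behaviour.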
A general note: Quantitative high-throughput screening tests each substance at several concentrations.

For test [3] the target is unchanged. Kind of test: qHTS Assay for Inhibitors of Mammalian Selenoprotein Thioredoxin Reductase 1 (TrxR1) (AID 488773). Further: nearly all actives have a fitted effect of over 40% in size. Further: potency means the concentration at half of the fitted maximal effect. The following applies: Potency: inhibition. The method, boiled down: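 Steps: enzyme (90 nM) plus NADPH (400 uM final), 5 min at ~22 deg C; compound added, 15 min; selenite (400 uM final) added; fluorescence followed for 8 min. Concentration-response curves derived from the normalized delta values.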

Test [4] deals with Flap endonuclease 1 (Homo sapiens) (UniProt P39748). Kind of test: qHTS Validation Assay for the Inhibitors of Human Flap endonuclease 1 (FEN1) (AID 488816). Further: potency means the concentration at half of the fitted maximal effect. The method, boiled down:
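FEN1, dispensed as a 10 nM reagent, was preincubated with pin-transferred compounds for 15 min at room temperature before substrate was added (50 nM final). Plates were read at 0 and 15 min, and a four-parameter Hill equation was fitted to the concentration-response data.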

For test [5], the target named is M-phase phosphoprotein 8 (Homo sapiens) (UniProt Q99549). As to the kind of experiment: qHTS Validation Assay for Inhibitors for MPP8 Chromodomain Interactions with Methylated Histone Tails (AID 488949). Further: nearly all actives have a fitted effect of over 55% in size. Further: potency means the concentration at half of the fitted maximal effect. The method, boiled down: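 AlphaScreen proximity signal from streptavidin donor and Ni-chelate acceptor beads (10 ug/mL each) reported binding of MPP8 to trimethyl-K9 H3(1-18) peptide, both at 50 nM. The complex formed 30 min before a 30 min compound exposure at room temperature, in PBS pH 7.4.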

The target of test [6] is Methanococcus maripaludis chaperonin (MmCpn) (UniProt Q6LX38). Kind of test: High-Throughput Screening for Modulators of Cytosolic Chaperonin Activity: MmCpn Primary Screen (AID 488978).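 Further: 50 nM MmCpn enzyme hydrolysing 30 µM ATP at 37 °C; 0% is about no effect.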 The method, boiled down: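 ATPase activity of 50 nM MmCpn was assayed with 30 uM ATP, 10 minutes at 37C, after a 5 min compound preincubation at room temperature. ADP production was read as HTRF emission at 590 and 665 nm.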

Test [7] concerns the target D(1A) dopamine receptor (Homo sapiens) (UniProt P21728). Kind of test: HTS Assay for Allosteric Agonists of the Human D1 Dopamine Receptor: Primary Screen for Agonists (AID 488981). Further: 0% is about no effect. The method, boiled down:
(§1)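 Tetracycline-induced HEK293 T-REx cells force-coupled to calcium signalling were incubated overnight at 30 C and dye-loaded at room temperature. Calcium flux over 180 s after compound addition flagged agonists; a further 180 s read after EC20 dopamine flagged potentiators.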

Test [8] has the same target. As to the kind of experiment: HTS Assay for Allosteric Agonists of the Human D1 Dopamine Receptor: Primary Screen for Potentiators (AID 488982). Further: 0% is about no effect. A digest of the protocol: as §1
The target is the same in test [9]. As to the kind of experiment: HTS Assay for Allosteric Agonists of the Human D1 Dopamine Receptor: Primary Screen for Antagonists (AID 488983).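 Further: calcium flux response to an EC80 dopamine challenge measured with no-wash dye; on the % scale 0 is the no-effect control and ±100 the full control effect; nearly all actives have a fitted effect of over 65% in size.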 A digest of the protocol: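 Tetracycline-induced HEK293 T-REx D1 line, force-coupled to calcium flux, read with no-wash calcium dye. Compound added after 10 s baseline, read 180 s for agonism, then EC80 dopamine added and read a further 180 s.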

Test [10] in a line: Validation screen for small molecules that induce genotoxicity in human embryonic kidney (HEK293T) cells expressing luciferase-tagged ELG1 (AID 493106). Further: 0% is about no effect. A digest of the protocol: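 HEK293T cells expressing luciferase-tagged ELG1, 2,000 cells/well, exposed to compound 16 hr at 37 °C, 5% CO2. Luciferase read after ONE-Glo, 30 min at room temperature; increased signal indicates genetic stress.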

In test [11] the target is ATPase family AAA domain-containing protein 5 (Homo sapiens) (UniProt Q96QE3). As to the kind of experiment: Validation screen for small molecules that inhibit ELG1-dependent DNA repair in human embryonic kidney (HEK293T) cells expressing luciferase-tagged ELG1 (AID 493107).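 Further: cells co-treated with the DNA-damaging agent 5-fluorouridine alongside compound; series mostly up to about 46 µM; on the % scale 0 is the no-effect control and ±100 the full control effect; inhibitors lower the ELG1-luciferase luminescence signal; nearly all actives have a fitted effect of over 70% in size.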 The method, boiled down:
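HEK293T cells expressing luciferase-tagged ELG1, 2,000 per well, treated with 5-fluorouridine plus compound for 16 h at 37 C. ONE-Glo luminescence after 30 min at room temperature reports ELG1 reporter level.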

Test [12] is described as follows: Nrf2 qHTS screen for inhibitors: Validation (AID 493153; active means well fitted inhibition curve with a large enough effect in the main read-out, with a control signal flat, not every such curve was filed as active). The following applies: Potency: luciferase luminescence; viability change: measured here: cytotoxicity max response. The method, boiled down:
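A549 cells carrying ARE-firefly luciferase reporter, 5000 cells/well in 5% FBS OPTI-MEM, treated with compound over a concentration series for 18-24 h at 37 C. Luciferase luminescence gave Nrf2 activity; CellTiter-Fluor fluorescence gave viability.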

Test [13] is described as follows: qHTS for Inhibitors of Cell Surface uPA Generation: Validation Assay (AID 493164). Further: 0% is about no effect. The method, boiled down:
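RAW 264.7 cells (4000/well) were plated overnight, then exposed for 18 h at 37 C, 5% CO2 to compounds in a 7-point 1:5 titration (2.45 nM–38.3 uM final). Intracellular ATP was read by ATP-Lite luminescence.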

For test [14], the target named is ATP-dependent 6-phosphofructokinase (Trypanosoma brucei brucei) (UniProt O15648). As to the kind of experiment: qHTS Assay to Find Inhibitors of T. brucei phosphofructokinase: hit validation (AID 492961).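 Further: luminescence reports ADP formed as PFK phosphorylates fructose-6-phosphate with ATP; series mostly up to about 51 µM; on the % scale 0 is the no-effect control and ±100 the full control effect.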 The method, boiled down:
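Percent activity derived from corrected luminescence, normalized between 0x and 1x enzyme controls, then fitted to concentration-response curves. Conditions: 1.25 nM PFK, 0.1 mM ATP, 0.5 mM F6P, 45 min RT.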

For test [15], the target named is Tyrosyl-DNA phosphodiesterase 1 (Homo sapiens) (UniProt Q9NUW8). Kind of test: Confirmation Assay for Inhibitors of Tyrosyl-DNA Phosphodiesterase (TDP1) (AID 489007). Further: potency means the concentration at half of the fitted maximal effect; nearly all actives have a fitted effect of over 40% in size. The following applies: recombinant human TDP1 enzymatic activity, dose-response. A digest of the protocol:
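Recombinant human Tdp1 (1 nM final), expressed in E. coli, preincubated 15 min with compound. Then 15 nM 5'-biotin/3'-phosphotyrosine-FITC DNA substrate added for 5 min at room temperature. AlphaScreen beads (10 ug/ml) added for 10 min; cleavage gives signal loss.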

The nature of test [16]: Quantitative high throughput screen for delayed death inhibitors of the malarial parasite plastid, 48 hour incubation (AID 488752). Further: nearly all actives have a fitted effect of over 65% in size. Further: potency means the concentration at half of the fitted maximal effect. A digest of the protocol:
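Erythrocytes infected with firefly luciferase-expressing P. falciparum (2% hematocrit, 0.1% parasitemia) cultured with compound for 48 h at 37 C, 5% CO2, in RPMI 1640/0.5% Albumax. Growth inhibition read as loss of luminescence.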

Test [17] addresses Transient receptor potential cation channel subfamily V member 1 (Homo sapiens) (UniProt Q8NER1). Kind of test: HTS Assay for Compounds that Act as Enhancers of the Vanilloid Receptor 1 (AID 488979). Further: 0% is about no effect. The method, boiled down:
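TRPV1-expressing cells loaded with Fluo-8 calcium dye; compounds added and calcium influx read kinetically for 3 min (agonist phase), then capsaicin at EC20 added and read 2 min more for enhancement. Fluorescence ex 480/em 520 nm.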

The target in test [18] is Thyrotropin receptor (Homo sapiens) (UniProt P16473). Kind of test: qHTS Assay for Antagonists of the Thyroid Stimulating Hormone Receptor (AID 488980). Further: series mostly up to about 58 µM; 0% is about no effect. The method, boiled down: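 Inhibition of cAMP raised by EC80 TSH (4 nM final) was read by HTRF, with lysate cAMP competing against cAMP-d2 for cryptate antibody after 30 min at room temperature. The cells were transfected HEK293 held in phosphodiesterase inhibitor RO 20-1724 at 70 uM.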
Sequence of Thyrotropin receptor (Homo sapiens) (P16473 whole entry, looked up): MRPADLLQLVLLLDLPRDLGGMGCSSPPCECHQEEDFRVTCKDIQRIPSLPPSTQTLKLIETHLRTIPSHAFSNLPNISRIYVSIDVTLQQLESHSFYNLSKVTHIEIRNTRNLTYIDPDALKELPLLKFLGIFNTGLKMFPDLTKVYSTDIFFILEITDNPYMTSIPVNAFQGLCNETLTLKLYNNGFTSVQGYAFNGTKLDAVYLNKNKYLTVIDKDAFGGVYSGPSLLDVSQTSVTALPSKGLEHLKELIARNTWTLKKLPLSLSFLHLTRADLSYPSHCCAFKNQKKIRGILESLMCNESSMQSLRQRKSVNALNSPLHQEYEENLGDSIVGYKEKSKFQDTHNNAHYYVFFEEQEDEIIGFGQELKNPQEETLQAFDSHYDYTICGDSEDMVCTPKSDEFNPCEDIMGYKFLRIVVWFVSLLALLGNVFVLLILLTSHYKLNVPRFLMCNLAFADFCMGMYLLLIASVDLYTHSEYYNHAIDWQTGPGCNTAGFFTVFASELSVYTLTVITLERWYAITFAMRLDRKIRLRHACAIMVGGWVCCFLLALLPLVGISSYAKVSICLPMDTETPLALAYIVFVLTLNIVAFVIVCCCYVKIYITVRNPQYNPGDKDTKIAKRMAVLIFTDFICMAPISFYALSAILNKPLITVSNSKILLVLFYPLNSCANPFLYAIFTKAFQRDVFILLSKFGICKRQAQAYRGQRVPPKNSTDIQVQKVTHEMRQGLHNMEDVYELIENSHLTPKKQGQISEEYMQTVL

Test [19] is described as follows: Quantitative high throughput screen for delayed death inhibitors of the malarial parasite plastid, 96 hour incubation (AID 488745). Further: series mostly up to about 29 µM; on the % scale 0 is the no-effect control and ±100 the full control effect; nearly all actives have a fitted effect of over 70% in size. The method, boiled down:
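Luciferase-expressing P. falciparum in erythrocytes (2% hematocrit, 0.1% parasitemia) incubated with compound for 96 h at 37 C, 5% CO2, in RPMI 1640 with 0.5% Albumax. Growth inhibition read as decreased luminescence.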

In test [20] the target is Thyrotropin-releasing hormone receptor (Homo sapiens) (UniProt P34981). As to the kind of experiment: qHTS for Small Molecule Agonists and Allosteric Enhancers of Human TRH Receptor: Validation Screen for Agonists (AID 493127;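 active means calcium activation more than 3 SD above the typical response in the agonist read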; further: 0% is about no effect). The note with it: TRH receptor agonist cell assay; at 2 µM; stronger effect = higher value. The method, boiled down: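 TRHR cells loaded with fluo-8 calcium dye; FDSS kinetic fluorescence (Ex 480/Em 530) read at 1 s/cycle after 23 nL compound addition. Agonist-mode calcium response recorded before the 10 nM TRH (EC20) addition.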
Sequence of Thyrotropin-releasing hormone receptor (Homo sapiens) (P34981 whole entry, looked up): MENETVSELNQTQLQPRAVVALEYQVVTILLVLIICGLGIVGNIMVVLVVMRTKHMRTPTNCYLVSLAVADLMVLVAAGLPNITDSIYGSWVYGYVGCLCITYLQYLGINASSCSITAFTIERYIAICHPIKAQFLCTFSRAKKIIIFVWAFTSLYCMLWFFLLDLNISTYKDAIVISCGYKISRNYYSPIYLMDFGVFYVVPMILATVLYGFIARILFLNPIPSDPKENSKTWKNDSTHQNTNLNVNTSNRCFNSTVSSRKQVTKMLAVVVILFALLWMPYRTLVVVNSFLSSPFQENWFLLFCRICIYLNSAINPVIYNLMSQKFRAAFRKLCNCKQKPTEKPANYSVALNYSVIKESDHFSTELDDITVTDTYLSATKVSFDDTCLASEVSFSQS

Records with an inconclusive call do not appear. Calls of active or inactive are those of the source. Unless noted, the call rests on the fitted dose curve; in most records, active means well fitted curve in the direction sought with a large enough effect; inconclusive means small, poorly fitted or top-dose-only effect, or another doubt; inactive means no such curve, though single readings can be large; an effect the other way counts as inactive or inconclusive.

Sequence of D(1A) dopamine receptor (Homo sapiens) (P21728 whole entry, looked up): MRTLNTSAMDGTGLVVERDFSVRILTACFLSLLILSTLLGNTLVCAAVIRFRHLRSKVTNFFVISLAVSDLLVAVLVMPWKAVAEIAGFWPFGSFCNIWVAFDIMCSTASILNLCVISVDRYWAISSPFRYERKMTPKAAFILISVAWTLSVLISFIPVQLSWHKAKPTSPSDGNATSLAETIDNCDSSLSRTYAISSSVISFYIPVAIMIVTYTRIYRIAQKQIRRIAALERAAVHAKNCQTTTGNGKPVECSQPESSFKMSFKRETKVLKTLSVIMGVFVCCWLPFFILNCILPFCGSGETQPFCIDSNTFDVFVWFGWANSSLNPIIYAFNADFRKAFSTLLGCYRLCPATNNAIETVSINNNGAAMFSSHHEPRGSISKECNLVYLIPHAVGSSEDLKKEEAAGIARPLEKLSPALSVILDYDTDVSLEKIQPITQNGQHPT
Sequence of ATP-dependent 6-phosphofructokinase (Trypanosoma brucei brucei) (O15648 whole entry, looked up): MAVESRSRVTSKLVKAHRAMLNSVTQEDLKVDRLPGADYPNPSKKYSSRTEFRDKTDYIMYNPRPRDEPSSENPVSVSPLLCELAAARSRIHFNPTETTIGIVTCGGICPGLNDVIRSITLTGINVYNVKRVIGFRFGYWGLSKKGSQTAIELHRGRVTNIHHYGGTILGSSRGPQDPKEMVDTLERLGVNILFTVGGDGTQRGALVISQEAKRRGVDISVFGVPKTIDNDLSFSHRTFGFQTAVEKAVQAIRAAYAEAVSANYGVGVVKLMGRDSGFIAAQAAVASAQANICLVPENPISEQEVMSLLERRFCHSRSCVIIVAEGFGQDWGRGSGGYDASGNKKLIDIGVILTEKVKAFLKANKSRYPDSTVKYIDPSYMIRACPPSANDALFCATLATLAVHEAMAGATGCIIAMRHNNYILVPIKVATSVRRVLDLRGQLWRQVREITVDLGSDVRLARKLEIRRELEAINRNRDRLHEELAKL
Sequence of Transient receptor potential cation channel subfamily V member 1 (Homo sapiens) (Q8NER1 whole entry, looked up): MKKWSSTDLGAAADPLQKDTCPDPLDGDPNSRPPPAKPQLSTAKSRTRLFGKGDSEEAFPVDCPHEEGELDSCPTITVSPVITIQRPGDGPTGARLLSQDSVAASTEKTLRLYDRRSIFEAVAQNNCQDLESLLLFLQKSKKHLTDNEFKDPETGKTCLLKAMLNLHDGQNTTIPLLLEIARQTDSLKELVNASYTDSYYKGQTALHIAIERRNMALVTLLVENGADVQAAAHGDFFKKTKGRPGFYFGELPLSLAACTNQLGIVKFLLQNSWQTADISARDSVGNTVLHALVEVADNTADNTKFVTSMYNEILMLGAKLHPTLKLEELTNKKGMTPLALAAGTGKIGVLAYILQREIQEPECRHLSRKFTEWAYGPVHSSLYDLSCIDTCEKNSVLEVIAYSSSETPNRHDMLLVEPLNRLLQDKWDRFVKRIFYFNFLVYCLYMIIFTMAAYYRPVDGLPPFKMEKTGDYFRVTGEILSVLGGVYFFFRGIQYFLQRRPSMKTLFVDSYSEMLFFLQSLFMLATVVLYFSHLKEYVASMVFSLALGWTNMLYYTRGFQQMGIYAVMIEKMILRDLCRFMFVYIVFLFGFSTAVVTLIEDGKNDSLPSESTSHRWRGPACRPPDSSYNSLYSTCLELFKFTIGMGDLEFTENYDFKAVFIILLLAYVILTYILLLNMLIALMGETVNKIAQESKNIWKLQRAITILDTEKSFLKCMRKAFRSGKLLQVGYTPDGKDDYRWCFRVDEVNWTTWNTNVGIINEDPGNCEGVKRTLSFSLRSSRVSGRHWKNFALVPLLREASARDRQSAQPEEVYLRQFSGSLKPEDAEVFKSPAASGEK
Sequence of ATPase family AAA domain-containing protein 5 (Homo sapiens) (Q96QE3 whole entry, looked up, the tested form may be a part): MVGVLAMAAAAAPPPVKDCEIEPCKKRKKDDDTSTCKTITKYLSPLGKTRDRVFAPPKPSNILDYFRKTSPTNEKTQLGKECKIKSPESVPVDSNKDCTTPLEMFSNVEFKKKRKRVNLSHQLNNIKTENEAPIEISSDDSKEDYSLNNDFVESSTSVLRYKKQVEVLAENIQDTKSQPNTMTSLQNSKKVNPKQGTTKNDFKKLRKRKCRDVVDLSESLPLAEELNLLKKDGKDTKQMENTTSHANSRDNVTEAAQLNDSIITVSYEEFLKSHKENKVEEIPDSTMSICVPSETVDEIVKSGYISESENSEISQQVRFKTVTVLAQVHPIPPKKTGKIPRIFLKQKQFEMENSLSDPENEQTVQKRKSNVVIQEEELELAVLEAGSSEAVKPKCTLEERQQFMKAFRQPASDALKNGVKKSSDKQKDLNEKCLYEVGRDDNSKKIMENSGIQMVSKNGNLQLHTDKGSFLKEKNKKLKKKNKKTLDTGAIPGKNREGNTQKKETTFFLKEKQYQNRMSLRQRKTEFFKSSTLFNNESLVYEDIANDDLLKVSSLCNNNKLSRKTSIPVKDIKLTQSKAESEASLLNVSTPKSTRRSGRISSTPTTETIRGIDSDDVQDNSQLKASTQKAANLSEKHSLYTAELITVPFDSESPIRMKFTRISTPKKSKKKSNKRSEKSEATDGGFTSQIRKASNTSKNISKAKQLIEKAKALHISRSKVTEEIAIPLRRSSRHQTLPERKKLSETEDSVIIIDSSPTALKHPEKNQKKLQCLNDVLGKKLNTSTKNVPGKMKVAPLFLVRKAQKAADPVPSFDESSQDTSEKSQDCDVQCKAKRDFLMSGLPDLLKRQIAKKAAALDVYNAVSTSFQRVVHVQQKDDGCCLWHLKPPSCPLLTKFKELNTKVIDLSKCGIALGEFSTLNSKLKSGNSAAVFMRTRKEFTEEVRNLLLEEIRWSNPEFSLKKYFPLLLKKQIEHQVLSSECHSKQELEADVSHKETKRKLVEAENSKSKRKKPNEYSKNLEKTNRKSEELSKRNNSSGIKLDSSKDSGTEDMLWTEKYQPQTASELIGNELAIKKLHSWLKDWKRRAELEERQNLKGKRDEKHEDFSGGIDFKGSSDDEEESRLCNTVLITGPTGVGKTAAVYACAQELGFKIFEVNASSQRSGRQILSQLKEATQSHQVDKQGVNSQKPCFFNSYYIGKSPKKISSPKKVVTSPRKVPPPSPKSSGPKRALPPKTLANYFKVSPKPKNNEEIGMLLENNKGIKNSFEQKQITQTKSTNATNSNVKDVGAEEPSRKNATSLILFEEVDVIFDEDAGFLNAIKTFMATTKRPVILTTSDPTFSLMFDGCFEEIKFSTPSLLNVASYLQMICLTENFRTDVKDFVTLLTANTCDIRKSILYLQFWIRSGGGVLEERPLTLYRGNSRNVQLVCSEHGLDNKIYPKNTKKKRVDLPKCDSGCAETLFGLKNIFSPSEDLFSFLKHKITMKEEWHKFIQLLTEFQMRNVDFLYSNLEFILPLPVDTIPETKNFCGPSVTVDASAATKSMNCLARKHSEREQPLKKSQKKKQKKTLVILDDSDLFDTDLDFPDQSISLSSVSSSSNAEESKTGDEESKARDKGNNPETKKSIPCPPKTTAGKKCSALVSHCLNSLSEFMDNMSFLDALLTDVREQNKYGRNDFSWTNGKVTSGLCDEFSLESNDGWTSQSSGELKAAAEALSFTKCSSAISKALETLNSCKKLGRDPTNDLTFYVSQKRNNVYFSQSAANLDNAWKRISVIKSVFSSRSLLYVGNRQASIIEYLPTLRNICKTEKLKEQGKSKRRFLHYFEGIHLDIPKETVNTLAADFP

As for `N[C@@H](Cc1ccc(O)c(O)c1)C(=O)O`, the Potency in [1] was 23.9 µM (active); in [3], 29.9 µM (active); in [4] it was 3.77 µM (active); in [5], 7.52 µM (active). Further, the compound was called inactive in test [2], in [6], in test [7], in test [8], in test [9] and in test [10]. Besides, in test [13], the result was inactive. Moreover, the Potency result in test [11] and in test [12] was “inactive” in each case. Moreover, in test [12], the viability change was -3.54%.

For `CNS(=O)(=O)Cc1ccc2[nH]cc(CCN(C)C)c2c1`, the Potency entry in [14] is “inactive”.

As for `O=c1oc2c(O)c(O)cc3c(=O)oc4c(O)c(O)cc1c4c23`, in [15], the Potency was 0.004 µM (active).

`CC(=O)[C@H]1CC[C@H]2[C@@H]3CCC4=CC(=O)CC[C@]4(C)[C@H]3CC[C@]12C`: the Potency result in [1], in test [16], in [3], in test [4] and in test [5] was “inactive” each time. Further, the call in test [2], in [6], in [17], in test [18], in [7] and in [8] was inactive. Also, the compound was called inactive in [13].

As to `OCc1ccc(-c2nn(Cc3ccccc3)c3ccccc23)o1`, the Potency entry in test [19], in [16], in test [4], in test [11] and in test [12] was “inactive” throughout. The compound was called inactive in test [2], in test [6], in [17], in test [18], in [7] and in test [8]. For the same compound, the compound was classed as inactive in [9] and in test [13]. Besides, the Potency in test [5] is 25.1 µM (active). Also, the activation in test [20] was 0.188% (inactive). Besides, in test [12], the viability change is 4.14%.

For `CC(C)NCC(O)c1ccc(NS(C)(=O)=O)cc1` (centres undefined), the Potency entry in [16], in test [3], in test [4], in test [5], in [14] and in test [11] was “inactive” each time. In addition, the Potency entry in test [12] was “inactive”. Also, the call in test [2], in test [6], in [17], in test [18], in test [7] and in test [8] was inactive. Besides, the call in test [9], in [10] and in [13] was inactive. Besides, in test [20], the activation is 0.875% (inactive). Further, the viability change in test [12] is -6.97%.

With `CC(C)(C)NC(=O)[C@H]1CC[C@H]2[C@@H]3CC[C@H]4NC(=O)C=C[C@]4(C)[C@H]3CC[C@]12C`, the Potency result in test [19], in test [16] and in test [5] was “inactive” each time. In addition, the result in test [17] was inactive. Further, the activation in [20] was 0.688% (inactive).

With `CCCCS(=N)(=O)CCC(N)C(=O)O` (centres undefined), the Potency entry in test [1], in test [19], in [3], in test [4], in test [5] and in [11] was “inactive” throughout. Further, in test [12], the Potency result was “inactive”. For the same compound, in test [16], the Potency is 2.08 µM (active). Also, the compound was classed as inactive in test [2], in [6], in test [17], in test [18], in [7] and in test [8]. Also, the outcome in test [9], in test [10] and in [13] was inactive. Moreover, the activation in test [20] was -2.38% (inactive). In addition, the viability change in [12] is 4.08%.

For the compound `O=C(O)C1CCCN(CCC=C(c2ccccc2)c2ccccc2)C1` (centres undefined), the Potency result in [19], in [16], in test [3], in test [4], in test [5] and in [11] was “inactive” each time. The Potency result in test [12] was “inactive”. The result in test [2], in test [6], in test [17], in test [18], in test [7] and in [8] was inactive. The compound was called inactive in test [9], in test [10] and in [13]. For the same compound, the activation in test [20] is 0.875% (inactive). Further, the viability change in test [12] was -7.12%.

In the case of `Nc1nc(N)c2nc(CNc3ccc(C(=O)NC(CCC(=O)O)C(=O)O)cc3)cnc2n1` (centres undefined), the Potency entry in test [19], in [16], in test [3], in test [4] and in test [11] was “inactive” each time. Besides, the result in [6], in test [17], in [18], in [7], in [8] and in [9] was inactive. In addition, the result in test [13] was inactive. In [20], the activation was 1% (inactive).

As for `COc1cnc(NS(=O)(=O)c2ccc(N)cc2)nc1`, the Potency result in [14] was “inactive”.

For the compound `CC1=C(C(=O)O)N2C(=O)[C@@H](NC(=O)C(N)c3ccccc3)[C@H]2SC1` (some centres undefined), the Potency entry in [19], in [16], in [3], in test [4], in test [11] and in [12] was “inactive” throughout. Further, the compound was called inactive in test [2], in test [6], in test [17], in [7], in test [8] and in test [9]. Moreover, the call in test [10] and in test [13] was inactive. Further, in test [20], the activation is 0% (inactive). For the same compound, the viability change in [12] came to 3.05%.

These data come from PubChem BioAssay (NCATS).
